The whole screen tested about 290,000 compounds, of which about 1,800 (0.62%) were called active. The sample holds actives, similar compounds and a random draw of the others, so the mix is not that of the screen. No stated cut-off is given here; in the data, active means inhibition above about 50%; inactive means the rest.
test: inhibition of NOD2-driven NF-kB reporter – cell-based, luminescence, uHTS, HEK293 (AID 1566); details: HEK293 NOD2/NF-kB luciferase reporter, at 4 µM, active compounds read high

inhibition, active:
COc1ccc(-c2nsc3c(N4CCCCC4C)ncnc23)cc1 (stereo not drawn) 86%, Cc1cc(C(=O)COC(=O)C2CC2)c(C)n1-c1ccc(F)cc1 60.3%, CC(C)(C)c1ccc(C(=O)Nc2ccc(CC(=O)O)cc2)o1 71.6%, C=CCn1c(C)cc(C2=NNC(=NCC)SC2)c1C 92.6%, Cc1ccc(C(=O)N/C(=C\c2ccc(-c3ccccc3[N+](=O)[O-])o2)C(=O)NCCN(C)C)cc1 50.5%, O=C(Nc1nc(-c2ccccc2)cs1)c1ccc(N2CCOCC2)c([N+](=O)[O-])c1 68.1%, N#CC(c1nc2ccccc2nc1N1CCCCC1)S(=O)(=O)c1ccc(Cl)cc1 (stereo not drawn) 55.3%, CCN1C=CC(=C2C(=O)c3ccccc3C2=O)C=C1 54.1%, Cc1cccc2cc(CN(Cc3ccco3)C(=O)Nc3cccc(C#N)c3)c(Cl)nc12 55.3%, CN=c1scc(-c2cccs2)n1/N=C/c1ccccc1O 88.7%, CCOc1cccc(/C=N/NC(=S)Nc2ccccc2[N+](=O)[O-])c1O 64.7%

inhibition, inactive:
O=C(CNc1ccccc1)N/N=C/c1ccc([N+](=O)[O-])o1 46.1%, CCOC(=O)c1sc2ccccc2c1OC(=O)c1ccccc1OC 22.4%, N#Cc1c2n(c3c(=O)n(Cc4ccccc4Cl)cnc13)CCCCC2 16.9%, CC1CCc2c(sc3ncnc(N4CCOCC4)c23)C1 (stereo not drawn) 26%, COc1cc(NC(=O)C2CCCCC2)c2ncccc2c1 7.2%, CCc1cc(=O)oc2cc(C)cc(OCC(=O)C(C)(C)C)c12 8.9%, O=C(Nc1cccc(C(F)(F)F)c1)C1CCN(S(=O)(=O)c2ccc(N3CCCC3=O)cc2)CC1 34.8%, Cc1c(-c2nc(-c3ccc(C(F)(F)F)cc3)no2)n(C)oc1=O -51.2%, CCOc1ccc(C(=O)CCC(=O)O)cc1 16%, COc1ccc(/C=N/OCC(=O)Nc2nc3ccccc3s2)cc1OC -1.1%, COc1cc2c(cc1OC)C(COc1ccc(F)cc1)N(C(C)=O)CC2 (stereo not drawn) 2.4%, O=C(CN1CCc2ccccc2C1)Nc1cc(S(=O)(=O)N2CCOCC2)ccc1N1CCOCC1 -2.4%, COc1ccc(Oc2nc3c(c(=O)n(C)c(=O)n3C)n2C)cc1 26.2%, COCc1cc(Sc2ccc(OC)cc2)nc(-c2ccccc2)n1 18.2%, COc1ccc(-n2c(C)cc(/C=C3/SC(=S)N(C)C3=O)c2C)cc1 24.3%, COC(=O)N1C(=O)[C@](c2ccsc2)(C(C)C)N1C(=O)OC 32.8%, CN1CCc2nc(NC(=O)COc3ccc4ccccc4c3)sc2C1 -39.7%, COc1ccc(COC(=O)C2=C(C)NC(=O)NC2c2ccc(OC)cc2)cc1 (stereo not drawn) 17.9%, Cc1cc(C)cc(OCC(=O)Nc2ccncc2)c1 29.4%, COc1ccc(-n2c(C)cc(C(=O)COc3ccc(C)nc3[N+](=O)[O-])c2C)cc1 -5.4%, COC(=O)c1ccccc1NC(=O)CSc1nnc(-c2cccnc2)o1 -6.6%, CCCNC(=S)N1CCC(C(=O)c2ccc(OC)cc2)CC1 15.3%, CCOc1ccc(CN(C(=O)c2oc3ccccc3c2C)C2CCS(=O)(=O)C2)cc1 (stereo not drawn) -8.4%, COc1cc(C(=O)Nc2sc3c(c2C(=O)O)CCC3)cc(OC)c1OC 23.1%, CN(C1=C(NC(=O)c2ccccc2)C(=O)c2ccccc2C1=O)C1CCS(=O)(=O)C1 (stereo not drawn) -12.3%, COc1cccc(NC(=O)NC2CCCCC2C)c1 (stereo not drawn) 0.4%, COc1cc(C(=O)Nc2ccccc2N2CCOCC2)ccc1OCc1c(C)noc1C 1.5%, COc1ccccc1OCc1nnc(SCC(=O)N2CCCCC2)o1 -9.8%, COCCCn1c(SCC(=O)Nc2ccc(NC(C)=O)cc2)nc2sc3c(c2c1=O)CCC3 11.9%, COCc1ccc(CN2CCC(C(=O)Nc3cccc(-c4cscn4)c3)CC2)o1 7.2%, c1ccc2nc(-c3ccc(N4CCOCC4)cc3)ccc2c1 -59.7%, Cc1nc2sc(C(c3ccc(Cl)cc3)N3CCN(C(=O)c4ccco4)CC3)c(O)n2n1 (stereo not drawn) 1.9%, O=C(NC1CCCCC1)C1CN(S(=O)(=O)c2ccccc2)CCN1S(=O)(=O)c1ccccc1 (stereo not drawn) 20.9%, Cc1ccc(NC(=O)Cc2ccccc2)c(C)c1 -14.9%, CN1C(=O)C2(C(C#N)=C(N)N(c3cc(Cl)cc(Cl)c3)C3=C2C(=O)CC(C)(C)C3)c2ccccc21 (stereo not drawn) 48.4%, CC1(C)CC(=O)C=C(NCc2cccs2)C1 1.3%, COc1ccc(OC)c(NC(=O)CCCC(=O)NC2CCCCC2)c1 10.6%, Cn1nnc2cc(C(=O)NCc3ccc4c(c3)OCO4)ccc21 -37.1%, CCOC(=O)N1CCC(N2CCN(Cc3ccc(C)o3)C(CCO)C2)CC1 (stereo not drawn) 2.4%, Cc1cc(CN(C)C(=O)c2cc(COc3ccc4ncccc4c3)on2)on1 28.5%, CCOCCCNC(=O)C(NC(=O)CNC(C)=O)c1ccc(C)cc1 (stereo not drawn) 3.7%, CCOc1ccc(-c2[nH]ncc2-c2ccc(Cl)cc2)c(O)c1 17.2%, Cc1ccsc1/C=N/NC(=O)C1CC(=O)N(c2ccc(F)cc2)C1 (stereo not drawn) 16.6%, COc1ccc(-c2nc(CN3CCN(c4cc(C)nc(C)c4)CC3)c(C)o2)c2ccccc12 30.3%, CN1/C(=C/C=C(/C#N)C(N)=O)C(C)(C)c2ccccc21 -25.4%, NC(=O)c1ccc(NC(=O)Cc2csc(-c3ccccc3)n2)cc1 8%, COc1ccc(S(=O)(=O)N2CCCCCC2)cc1C(=O)OCc1c(C)noc1C 0.3%, Cc1ccccc1-n1nnnc1SC1CCOC1=O (stereo not drawn) 5.6%, Oc1ccc2ccccc2c1/C=N/c1nccs1 -2.7%, CCOC(=O)N1CCN(S(=O)(=O)N2CCCC(C(=O)NCCCN3CC(C)CC(C)C3)C2)CC1 (stereo not drawn) -13.2%, COc1cc(OC)c(OC)cc1/C=C1/Cc2ccccc2C1=O 26.6%, CCOc1ccc(S(=O)(=O)N2CCC(C(=O)N3CCCC3)CC2)cc1C 24.6%, O=C(O)c1ccccc1C(=O)c1ccc(Cl)cc1 1%, c1cc[n+](CCC[n+]2ccccc2)cc1 11.7%, O=C(O)c1ccc(Nc2nc3ccccc3nc2NS(=O)(=O)c2cccs2)cc1 7.1%, CC(C)CNC(=O)CSc1nc2scc(-c3ccccc3)c2c(=O)[nH]1 37.7%, CCOC(=O)Cc1c(C)nc(-c2ccccc2)[nH]c1=O -6.7%, O=C1NCC(CN(c2ccccc2)c2ccccc2)O1 (stereo not drawn) 14.1%, C/C(=C\C#N)n1nc(C)cc1N 16.8%, CN(Cc1cn[nH]c1-c1ccc2c(c1)OCO2)C1CCOCC1 10.5%, O=C(CC(Nc1ccccc1Cl)C(=O)O)c1ccccc1 (stereo not drawn) -21.4%, Cc1ccc(NC(=O)c2cc3ccccc3o2)cc1S(=O)(=O)N(C)C -98.2%, O=C(Cc1ccc([N+](=O)[O-])cc1)N/N=C/c1ccc([N+](=O)[O-])o1 33.1%, COc1ccc(/C=C/C(=O)Oc2ccc(C)cc2)cc1 7.2%, O=C(Nc1cccc2ccccc12)c1ccccc1Cl -7.8%, COc1ccc(CCNC(=O)C2CCN(S(=O)(=O)c3ccc(-n4cnnn4)cc3)CC2)cc1OC 6%, Cc1ccc(C)c(OCC(=O)Nc2nc3ccc([N+](=O)[O-])cc3s2)c1 25.2%, CN1CCN(C(=S)c2cn(Cc3ccccc3F)c3ccccc23)CC1 2.8%, O=C(O)CCC(=O)N1N=C(c2ccco2)CC1c1cccs1 (stereo not drawn) 12.1%, CCCCc1c(C)nc2ccc(Br)cc2c1SCCC#N 18%, O=C1C=C(c2cccs2)C[C@H](c2ccccc2)[C@H]1n1nnc([N+](=O)[O-])n1 21.7%, OCCN1CCN(Cc2cc(Cl)c3cccnc3c2O)CC1 -47.1%, Cc1ccc(NC2CCCN(C(=O)CCn3nccc3C)C2)cc1C (stereo not drawn) -4%, Cc1c(C#N)sc2nc(-c3ccccc3)nc(N3CCCC3)c12 -1.5%, O=C(c1ccc2c(=O)n(-c3ccccc3)c(=O)[nH]c2c1)N1CCN(c2ccc(F)cc2)CC1 14.2%, O=C(NCCn1ccc2ccccc21)c1ccc(S(=O)(=O)N2CCCCC2)cc1 -4.3%, CN(c1cc(=O)n2ccccc2n1)C1CCCCC1 -19.5%, CCCCn1c(-c2nn(C)c(C)c2Cl)n[nH]c1=S 19.7%, O=C1C=C(c2ccccc2)C[C@H](c2cccs2)[C@H]1n1cnc([N+](=O)[O-])c1 3.4%, O=C1OCC2=C1C(c1ccccc1)CC(=O)N2c1ccc(F)cc1 (stereo not drawn) -3.1%, N#CC1=C(SCC(=O)Nc2ccc(C(=O)O)cc2)NC(=O)CC1c1ccco1 (stereo not drawn) -4.5%, Cc1ccc(C(=O)C[n+]2ccc3ccccc3c2)cc1 9%, CCOC(=O)c1c(C)n(C)c2ccc(OCC(O)CN3CCN(C)CC3)cc12 (stereo not drawn) -0.5%, O=C(c1ccncc1)c1ccc(NS(=O)(=O)c2ccc(Br)s2)cc1 23.1%, O=C(NCc1ccccc1)N1CCOCC1 -1.5%, CCC(=O)N1CCc2cc(S(=O)(=O)CCC(=O)NC(C)CC)ccc21 (stereo not drawn) 10.4%, Cc1ccc2[nH]cc(/C=C/c3cc[n+](C)cc3)c2c1 48%

From PubChem BioAssay AID1566 (Sanford-Burnham Center for Chemical Genomics, 2009)
